Reference: PubChem BioAssay (NCI)
The panel holds about 79,000 compounds, 15% with a hit somewhere; the sample as a whole holds those more often. Activity calls are given as the source filed them. No stated cut-off is given here; in the data, active means growth inhibition above about 70%; inactive means the rest.

Legend:
[1] = NCI Yeast Anticancer Drug Screen. Data for the rad52 strain (AID 147);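 further: 0% = growth of vehicle-treated control cultures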; details: S. cerevisiae rad52 mutant growth inhibition, stronger effect = higher value
Procedure, shortened: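 Inhibition of yeast growth, referenced to vehicle controls, was the measured output for a strain with defective DNA damage repair.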

[2] = NCI Yeast Anticancer Drug Screen. Data for the wt1 strain (AID 149);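 further: 0% = growth of vehicle-treated wt1 cultures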; details: S. cerevisiae wt1 strain (SPY 50644) growth inhibition, stronger effect = higher value
Procedure, shortened: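 Using yeast strain wt1, compound-induced growth inhibition was determined against vehicle-treated cultures.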

[3] = NCI Yeast Anticancer Drug Screen. Data for the rad50EPP+ strain (AID 151);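 further: 0% = growth of vehicle-treated control cultures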; details: S. cerevisiae rad50 mutant strain, stronger effect = higher value
Procedure, shortened: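 Genetically defined yeast (rad50EPP+, DNA damage repair alteration) is grown with compound, and inhibition of growth is expressed relative to vehicle-treated controls.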

[4] = NCI Yeast Anticancer Drug Screen. Data for the mgt1 strain (AID 153); details: S. cerevisiae mgt1 mutant growth inhibition, stronger effect = higher value
Procedure, shortened: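 In the mgt1 strain, test compounds were added and growth inhibition was determined relative to vehicle-treated controls.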

[5] = NCI Yeast Anticancer Drug Screen. Data for the rad50 strain (AID 155);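 further: 0% = growth of vehicle-only cultures of the same strain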; details: S. cerevisiae rad50 strain growth inhibition, stronger effect = higher value
Procedure, shortened: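 Relative growth inhibition (compound vs vehicle) was measured in yeast with a defined repair-gene alteration.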

[6] = NCI Yeast Anticancer Drug Screen. Data for the mec2-1 strain (AID 157); details: S. cerevisiae mec2-1 strain, stronger effect = higher value
Procedure, shortened: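 Each compound was tested on mec2-1 yeast, a strain altered in DNA damage repair or cell cycle control. Growth inhibition is reported relative to vehicle.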

[7] = NCI Yeast Anticancer Drug Screen. Data for the rad14 strain (AID 159);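 further: 0% = growth of vehicle-treated control cultures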; details: S. cerevisiae rad14 strain growth inhibition, stronger effect = higher value
Procedure, shortened: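 Screen for anticancer potential: a yeast strain altered in DNA damage repair is grown with compound, and reduced growth is quantified against vehicle controls.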

[8] = NCI Yeast Anticancer Drug Screen. Data for the sgs1 mgt1 strain (AID 161);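 further: 0% = growth of cultures given vehicle only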; details: S. cerevisiae sgs1 mgt1 strain, stronger effect = higher value
Procedure, shortened: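 Inhibition of yeast growth, normalised to vehicle-treated controls, is reported for a strain bearing genetic alterations in DNA damage repair.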

[9] = NCI Yeast Anticancer Drug Screen. Data for the CLN2oe strain (AID 163);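 further: 0% = growth of vehicle-only control cultures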; details: S. cerevisiae CLN2oe strain, stronger effect = higher value
Procedure, shortened: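 First, the altered yeast strain was treated with each compound; second, its growth was measured; finally, inhibition was derived by comparison with vehicle controls.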

[10] = NCI Yeast Anticancer Drug Screen. Data for the cln2 rad14 strain (AID 165);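 further: 0% = growth equal to vehicle treated cultures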; details: S. cerevisiae cln2 rad14 strain, stronger effect = higher value
Procedure, shortened: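 Test compounds were added to cln2 rad14 yeast cultures; inhibition of growth was then determined by comparison with vehicle treatment.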

[11] = NCI Yeast Anticancer Drug Screen. Data for the bub3 strain (AID 167); details: S. cerevisiae bub3 mutant strain, stronger effect = higher value
Procedure, shortened: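 Screening used yeast with an engineered genetic alteration affecting cell cycle control. Compound-exposed cultures were compared with vehicle cultures, and reduced growth was taken as inhibition.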

[12] = NCI Yeast Anticancer Drug Screen. Data for the wt2 strain (AID 169);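 further: 0% = growth of vehicle-treated yeast cultures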; details: S. cerevisiae wt2 strain growth inhibition, stronger effect = higher value
Procedure, shortened: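 The panel's yeast strains carry defined changes in DNA repair or cell cycle genes. Each strain is grown with compound, and growth loss is scored relative to vehicle.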

[13] = NCI Yeast Anticancer Drug Screen. Data for the mlh1 strain (AID 171);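 further: 0% = growth of vehicle-treated control cultures of the same strain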; details: S. cerevisiae mlh1 strain growth inhibition, stronger effect = higher value
Procedure, shortened: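 Inhibition values reflect reduced yeast growth in the presence of compound, referenced to vehicle controls, using a strain chosen for its alteration in DNA repair or cell cycle control.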

[14] = NCI Yeast Anticancer Drug Screen. Data for the sgs1 strain (AID 173);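 further: 0% = growth of vehicle-only control cultures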; details: S. cerevisiae sgs1 mutant, stronger effect = higher value
Procedure, shortened: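 Vehicle-treated cultures served as reference for growth inhibition of a yeast strain altered in DNA damage repair or cell cycle control after compound exposure.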

[15] = NCI Yeast Anticancer Drug Screen. Data for the mlh1 rad18 strain (AID 175); details: S. cerevisiae mlh1 rad18 strain growth inhibition, stronger effect = higher value
Procedure, shortened: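 Inhibition values reflect reduced growth of mutant yeast versus vehicle-treated controls following compound exposure; the mutations affect DNA damage repair.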

[16] = NCI Yeast Anticancer Drug Screen. Data for the rad18 strain (AID 177); details: S. cerevisiae rad18 mutant growth inhibition, stronger effect = higher value
Procedure, shortened: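 Steps: expose repair-mutant yeast to compound; measure growth; express as inhibition relative to vehicle control.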

[17] = at 5.0 µM (retest, dose inferred, filed as 0.5)
[18] = at 50.0 µM (retest, dose inferred, filed as 5.0)

Measured: growth inhibition

CC(C)(C)c1cc([N+](=O)[O-])cc([N+](=O)[O-])c1O
inactive: [1]; at 1.2 µM -11% | [1]; at 3.7 µM -17% | [1]; at 11.0 µM -1% | [1]; at 33.0 µM 17% | [1]; at 100.0 µM 33% | [2]; at 1.2 µM -16% | [2]; at 3.7 µM -23% | [2]; at 11.0 µM -7% | [2]; at 33.0 µM 12% | [2]; at 100.0 µM 38% | [3]; at 1.2 µM -54% | [3]; at 3.7 µM -54% | [3]; at 11.0 µM -44% | [3]; at 33.0 µM -25% | [3]; at 100.0 µM -13% | [4]; at 1.2 µM -52% | [4]; at 3.7 µM -34% | [4]; at 11.0 µM 21% | [4]; at 33.0 µM -11% | [4]; at 100.0 µM 43% | [5]; at 1.2 µM -24% | [5]; at 3.7 µM -26% | [5]; [17] 46% | [5]; at 11.0 µM -5% | [5]; at 33.0 µM 1% | [5]; at 100.0 µM 22% | [6]; at 1.2 µM -61% | [6]; at 3.7 µM -47% | [6]; [17] 66% | [6]; at 11.0 µM -25% | [6]; at 33.0 µM -8% | [6]; at 100.0 µM 7% | [7]; at 1.2 µM -19% | [7]; at 3.7 µM -12% | [7]; at 11.0 µM 6% | [7]; at 33.0 µM 26% | [7]; at 100.0 µM 29% | [8]; [17] 0% | [8]; [18] 38% | [9]; at 1.2 µM 9% | [9]; at 3.7 µM 1% | [9]; at 11.0 µM 12% | [9]; at 33.0 µM 25% | [9]; at 100.0 µM 28% | [10]; [17] 46% | [10]; [18] 21% | [11]; at 1.2 µM -17% | [11]; at 3.7 µM -15% | [11]; [17] -13% | [11]; at 11.0 µM -2% | [11]; at 33.0 µM 9% | [11]; [18] 39% | [11]; at 50.0 µM 68.6% | [11]; at 100.0 µM 21% | [12]; at 1.2 µM -35% | [12]; at 3.7 µM -29% | [12]; at 11.0 µM -11% | [12]; at 33.0 µM 23% | [12]; at 100.0 µM 47% | [13]; at 1.2 µM -38% | [13]; at 3.7 µM -33% | [13]; at 11.0 µM -4% | [13]; at 33.0 µM 10% | [13]; at 100.0 µM 42% | [14]; at 1.2 µM -20% | [14]; at 3.7 µM -8% | [14]; at 11.0 µM 15% | [14]; at 33.0 µM 40% | [14]; at 100.0 µM 46% | [15]; [17] 50% | [15]; at 50.0 µM 67.7%
active: [5]; [18] 100% | [5]; at 50.0 µM 78.8% | [6]; [18] 99% | [6]; at 50.0 µM 72.2% | [8]; at 50.0 µM 84.3% | [10]; at 50.0 µM 73.4% | [15]; [18] 100%

Cc1ccc2c(c1N)C(=O)c1ccccc1C2=O
active: [1]; at 33.0 µM 73% | [1]; at 100.0 µM 73% | [3]; at 33.0 µM 78% | [3]; at 100.0 µM 76% | [5]; [18] 91% | [15]; at 50.0 µM 71.8%
inactive: [1]; at 1.2 µM 8% | [1]; at 3.7 µM 22% | [1]; at 11.0 µM 47% | [2]; at 1.2 µM -3% | [2]; at 3.7 µM -1% | [2]; at 11.0 µM 6% | [2]; at 33.0 µM 5% | [2]; at 100.0 µM 5% | [3]; at 1.2 µM 22% | [3]; at 3.7 µM 45% | [3]; at 11.0 µM 69% | [4]; at 1.2 µM -3% | [4]; at 3.7 µM -3% | [4]; at 11.0 µM 6% | [4]; at 33.0 µM -8% | [4]; at 100.0 µM 6% | [5]; at 1.2 µM 5% | [5]; at 3.7 µM 19% | [5]; [17] 59% | [5]; at 11.0 µM 40% | [5]; at 33.0 µM 62% | [5]; at 50.0 µM 30.5% | [5]; at 100.0 µM 63% | [6]; at 1.2 µM 2% | [6]; at 3.7 µM 4% | [6]; [17] 8% | [6]; at 11.0 µM 8% | [6]; at 33.0 µM 11% | [6]; [18] 36% | [6]; at 50.0 µM 42% | [6]; at 100.0 µM 15% | [7]; at 1.2 µM 3% | [7]; at 3.7 µM 5% | [7]; at 11.0 µM 8% | [7]; at 33.0 µM 9% | [7]; at 100.0 µM 16% | [8]; [17] 7% | [8]; [18] 42% | [8]; at 50.0 µM 45.2% | [9]; at 1.2 µM -4% | [9]; at 3.7 µM -3% | [9]; at 11.0 µM -4% | [9]; at 33.0 µM -4% | [9]; at 100.0 µM 6% | [10]; [17] 6% | [10]; [18] 14% | [10]; at 50.0 µM 40.8% | [11]; at 1.2 µM 2% | [11]; at 3.7 µM 13% | [11]; [17] -9% | [11]; at 11.0 µM 31% | [11]; at 33.0 µM 37% | [11]; [18] 62% | [11]; at 50.0 µM 61.4% | [11]; at 100.0 µM 35% | [12]; at 1.2 µM -3% | [12]; at 3.7 µM 1% | [12]; at 11.0 µM 6% | [12]; at 33.0 µM 10% | [12]; at 100.0 µM 8% | [13]; at 1.2 µM -3% | [13]; at 3.7 µM -1% | [13]; at 11.0 µM 10% | [13]; at 33.0 µM 5% | [13]; at 100.0 µM 4% | [14]; at 1.2 µM -4% | [14]; at 3.7 µM -3% | [14]; at 11.0 µM 1% | [14]; at 33.0 µM 7% | [14]; at 100.0 µM 5% | [15]; [17] 15% | [15]; [18] 45% | [16]; at 1.2 µM -4% | [16]; at 3.7 µM 1% | [16]; at 11.0 µM 5% | [16]; at 33.0 µM 3% | [16]; at 100.0 µM 13%
